Results reported in PubChem BioAssay (EPA / NIEHS).
Values joined by “and” are separate entries in the source; they are usually repeats but may differ in a detail not shown here. Identical values can stand only once. Active and inactive are the calls of the source. Rule for the calls: active = hit-call score of the fitted dose curve at least 0.9, where 1 is the maximum; inconclusive = response in the unintended direction; inactive = score below 0.9.

experiment: IUF_NPC2-5_cytotoxicity_120hr: Cytotoxicity Assessment at 120 hours in the Leibniz Research Institute for Environmental Medicine (IUF) Neural Progenitor Cell Migration and Differentiation Assay (NPC2-5) (AID 2284307);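 for AC50: LDH released into supernatant as membrane damage marker via resorufin fluorescence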
Description: IUF_NPC2-5 is a cell-based, multiplexed assay that uses hNPC, a human primary neural progenitor cells, with measurements taken at 72 or 120 hours after chemical dosing in a 96-well plate. Human neural progenitor cells (hNPC) are generated from human fetal brain cortex at gestational week (GW) 16-19. In the neural progenitor cell migration and differentiation assay (NPC2-5), hNPCs grown as spheres are plated on an extracellular matrix and migrate and differentiate out of the sphere core. The processes radial glia migration, neuronal and oligodendrocyte migration as well as neuronal differentiation, neuronal morphology and oligodendrocyte differentiation are studied using automated phase contrast imaging and automated fluorescence imaging in combination with high content image analysis. In parallel, the cell viability is assessed using an alamar blue viability assay and the cytotoxicity using a lactate dehydrogenase dependent membrane integrity assay.IUF_NPC2-5_cytotoxicity_120hr is one of 12 assay components measured from the IUF_NPC2-5 assay. It is designed to measure cytotoxicity at 120hr due to loss of membrane integrity. LDH measurements are performed from medium supernatants of each well and are based on the reduction of resazurin to resorufin measured as fluorescence signal (relative fluorescence unit) in a multiplate reader. Data from the IUF_NPC2-5_cytotoxicity_120hr component was analyzed at the endpoint IUF_NPC2-5_cytotoxicity_120hr in the positive analysis fitting direction relative to the dynamic range and baseline of activity. Using a type of viability reporter, gain-of-signal activity can be used to understand cytotoxicity effects.
Culture protocol: After the cell expansion period the cells are cultured for up to four weeks in which they are passaged every week as described in 3.6. Between one to three days after passaging spheres at a size of 0.3 mm are picked for the test method. For the assessment of neural progenitor cell migration and differentiation, the spheres are plated on poly-D-lysine/laminin coated 96-well flat bottom plates in differentiation medium (N2) to initiate migration and differentiation. Thereby one 0.3 mm big sphere is plated in the middle of a well. The differentiation medium consists of DMEM and Ham's F12 at a ratio of 3 to 1 supplemented with 1% N2 and 1% penicillin and streptomycin. Within 5 days NPCs radially migrate out of the sphere core and differentiate into radial glia cells (nestin positive), neurons (TUBB3 positive), oligodendrocytes (O4 positive) and astrocytes (GFAP positive). Cultivation during the test method is performed at 37C and 5% CO2 at a ph of 7.2-7.6.Exposure: 0.3 mm big hNPC are plated in the already prepared test conditions. Exposure starts at day 0 of differentiation and is continued over five days of differentiation until the experiment is terminated. Cells are fed with fresh medium at day 3 of differentiation. Therefore, half of the test condition solution (e.g. solvent control or compound dilution) is replaced by freshly prepared test condition solution.Test Method: Migration distance and cytotoxicity is determined after 72 hours based on brightfield images of each well. The assay is terminated by the assessment of cell viability and cytotoxicity as well as cell fixation after 120 h. Immunocytochemistry is performed for Hoechst positive nuclei, TUBB3 positive neurons and O4 positive oligodendrocytes. On the ICC images, migration after 120 hours, neuronal and oligodendrocyte number, neuronal morphology and neuron/oligodendrocyte specific migration is assessed. immunocytochemical staining (ICC) generates an image for each sphere. The plates are scanned using an automated high content imaging device and all nuclei and their positions are determined automatically based on their intensity and size. Images are imported to the Omnisphero software to run the image analysis that measures the following endpoints. […]

Compound	outcome	AC50
CCOP(=O)(NC(C)C)Oc1ccc(SC)c(C)c1 (centres undefined)	inactive	–
CCOP(=S)(OCC)OC(Cl)C(Cl)(Cl)Cl (centres undefined)	inactive	–
S=C1NCCN1	inactive	–
CCOP(=S)(OCC)SCCSCC	inactive	–
C=C(C)[C@H]1Cc2c(ccc3c2O[C@@H]2COc4cc(OC)c(OC)cc4[C@@H]2C3=O)O1	inactive	–
COP(=O)(NC(C)=O)SC (centres undefined)	inactive	–
COP(=O)(OC)OC(Br)C(Cl)(Cl)Br (centres undefined)	–	70.1 µM (active)
CCOC(=O)CC(SP(=O)(OC)OC)C(=O)OCC (centres undefined)	inactive	–
CN1COCN(Cc2cnc(Cl)s2)C1=N[N+](=O)[O-]	inactive	–
CCOP(=O)(OCC)Oc1cc(C)nc(C(C)C)n1	inactive	–
CCCSP(=O)(OCC)SCCC	inactive	–
CON=C(C(=O)OC)c1ccccc1CON=C(C)c1cccc(C(F)(F)F)c1	inactive	–
CC[C@H](C)[C@H]1O[C@]2(C=C[C@@H]1C)C[C@@H]1C[C@@H](C/C=C(\C)[C@@H](O[C@H]3C[C@H](OC)[C@@H](O[C@H]4C[C@H](OC)[C@@H](NC)[C@H](C)O4)[C@H](C)O3)[C@@H](C)/C=C/C=C3\CO[C@@H]4[C@H](O)C(C)=C[C@@H](C(=O)O1)[C@]34O)O2	–	1.05 µM (active) and 1.48 µM (active)
O=[N+]([O-])c1cc(C(F)(F)F)c(Cl)c([N+](=O)[O-])c1Nc1ncc(C(F)(F)F)cc1Cl	–	1.08 µM (active)
COP(=O)(OC)C(O)C(Cl)(Cl)Cl (centres undefined)	inactive	–
CC(=NC#N)N(C)Cc1ccc(Cl)nc1	inactive	–
CC(C)N(C(=O)SCC(Cl)=C(Cl)Cl)C(C)C	inactive	–
C[N+]1(C)CCCCC1	–	0.0969 µM (active)
CCCCSP(=O)(SCCCC)SCCCC	inactive	–
CCOP(=S)(OCC)Oc1cc(C)nc(C(C)C)n1	inactive	–
CN(C)[C@@H]1C(=O)C(C(N)=O)=C(O)[C@@]2(O)C(=O)C3=C(O)c4c(O)cccc4[C@@](C)(O)[C@H]3[C@H](O)[C@@H]12	–	25.8 µM (active)
CSC1=N[C@@](C)(c2ccccc2)C(=O)N1Nc1ccccc1	inactive	–
CC1=NNC(=O)N(/N=C/c2cccnc2)C1	inactive	–
CCOP(=S)(Oc1cnc(C(C)(C)C)nc1)OC(C)C (centres undefined)	inactive	–
